Laboratory results from PubChem BioAssay (NCI).
Values joined by “and” are separate entries in the source; they are usually repeats but may differ in a detail not shown here. Equal entries are not always repeated. Compounds without any hit were thinned out: in the full panel of roughly 83,000, 20% have a hit.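 Values shown are percent growth following 48 h exposure of cells in 96-well plates to a single concentration of compound; below 10 was considered active.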 Values without a mark were called inactive. Active and inactive are the calls of the source.

Legend:
Assay in all cases: NCI-60 one-dose screen, 48 h (100 = growth as untreated, 0 = no growth, -100 = all killed)
Details in all cases: 10 µM unless noted
HCT-15 colon = test system: HCT-15 colon
HT29 colon = test system: HT29 colon
SNB-75 CNS = test system: SNB-75 CNS
SNB-19 CNS = test system: SNB-19 CNS
U251 CNS = test system: U251 CNS
PC-3 prostate = test system: PC-3 prostate
SK-MEL-5 melanoma = test system: SK-MEL-5 melanoma
UACC-62 melanoma = test system: UACC-62 melanoma
LOX IMVI melanoma = test system: LOX IMVI melanoma
SK-MEL-28 melanoma = test system: SK-MEL-28 melanoma

Row | Structure (SMILES) | growth (HCT-15 colon) | growth (HT29 colon) | growth (SNB-75 CNS) | growth (SNB-19 CNS) | growth (U251 CNS) | growth (PC-3 prostate) | growth (SK-MEL-5 melanoma) | growth (UACC-62 melanoma) | growth (LOX IMVI melanoma) | growth (SK-MEL-28 melanoma)
1 | CN(C)c1ccc(C(=C2C=CC(=[N+](C)C)C=C2)c2ccc(N(C)C)cc2)cc1 (tested in a mixture with another compound) | -74.7% (active) | -87.3% (active) | -97.3% (active) | -99.1% (active) | -95.8% (active) | -38% (active) | -99.3% (active) | -64.4% (active) | -89.2% (active) | -87% (active)
2 | COc1ccc(N=N/N=c2\sc3cc(OC)ccc3n2C)cc1 | 98.9% | 78.9% | 101% | 98% | 77.7% | 77.9% | 84.6% | 83.1% | 105% | 94%
3 | O=[N+]([O-])c1ccc2c(N=Nc3ccc4ccccc4c3O)c(O)cc(S(=O)(=O)O)c2c1 | 85.1% | 104% | 105% | 79.7% | 57.7% | 77.2% | 85% | 79.4% | 66.2% | 98.8%
4 | NC1=CC(=O)c2ccccc2C1=O | 61.5% | 94.7% | 89.2% | 96.3% | 66.7% | 55.6% | 22.9% | 60.8% | 24.5% | 103%
5 | Cc1cc2nc(CS)[nH]c2cc1C | 101% | 89.9% | 75.5% | 93.3% | 85.1% | 87.4% | 87.7% | 84.4% | 88% | 89.5%
6 | CCCCCCCCCCCCCCCCN(CC)CC | -90.2% (active) | -56.8% (active) | -22.6% (active) | -87.9% (active) | -66.8% (active) | 0.915% (active) | -97.7% (active) | -86.6% (active) | -100% (active) | -91% (active)
7 | N#Cc1ccc([N+](=O)[O-])o1 | 104% | 93.9% | 109% | 101% | 90% | 93.3% | 96.8% | 95.4% | 108% | 106%
8 | N#CSCc1c(Cl)cccc1Cl | 14.6% | 12% | 96.4% | 90.2% | 91.8% | 76.2% | 87.5% | 88.5% | 49.9% | 56.2%
9 | O=[N+]([O-])c1ccc(N=Nc2ccc(O)cc2O)cc1 | 36.9% | 75.7% | 70.3% | 53.7% | 38.4% | 32.1% | 43.3% | 36.4% | 51.8% | 44.2%
10 | O=C(O)C1C2CC3C(OC(=O)C31)C2Br (configuration not stated) | 97.3% and 101% | 84.9% and 105% | 106% and 80.7% | 97.3% and 107% | 92.3% and 91.1% | 90.4% and 105% | 103% and 93.2% | 93.5% and 107% | 101% and 95.2% | 100% and 103%
11 | CN(C)CCOc1ccc2c(c1)C(=O)/C(=C\c1ncc([N+](=O)[O-])n1C)C2 | -10.2% (active) | -32.6% (active) | -86.6% (active) | -39.2% (active) | -14.4% (active) | -11.2% (active) | -97.6% (active) | -59.7% (active) | -41.9% (active) | -71.2% (active)
12 | COc1cc(/C=C/C(C)=O)ccc1O | 96.9% and 96.3% | 109% and 125% | 98.4% and 82.5% | 98.3% and 112% | 103% and 104% | 92.5% and 102% | 97% and 113% | 88.5% and 107% | – | 112% and 103%
13 | C1=C(c2ccccc2)C(c2ccc(OCCN3CCCCC3)cc2)Oc2ccccc21 (configuration not stated) | 23.2% | 1.98% (active) | 56.5% | 53.7% | 38.2% | 60.6% | -95.5% (active) | -41% (active) | -76.9% (active) | -51.2% (active)
14 | O=C(/C=C/C=C/c1ccccc1)c1ccco1 | 92.2% | 85.4% | 83% | 92.5% | 56.4% | 85.9% | 91.1% | 72.1% | 64.8% | 123%
15 | C/C=C1\SC(=S)NC1=O | 98.9% | 108% | 88.5% | 102% | 96.2% | 95.1% | 99.8% | 97.8% | – | 107%
16 | Oc1ccc(/C=N/NC(=S)Nc2ccccc2)nc1 | 24.8% | 34.6% | 31.4% | 42% | 14.7% | 23.3% | -45.3% (active) | -9.22% (active) | -18.7% (active) | 43.1%
17 | Cc1cc(C(C)(CC(C)C)c2ccc(O)c(C)c2)ccc1O | 85.5% | 98.7% | 75.8% | 109% | 94.3% | 93.2% | 97.5% | 71.1% | 97% | 114%
18 | Cc1ccc(C(=Nc2ccccc2)N=P(c2ccccc2)(c2ccccc2)c2ccccc2)cc1 | 2.78% (active) | 2.74% (active) | 15.6% | -15.8% (active) | -7.18% (active) | -31.5% (active) | -96.6% (active) | -78.5% (active) | -82.9% (active) | -48.6% (active)
19 | O=C1c2ccccc2C(=O)c2sc(Nc3cccc(Cl)c3)nc21 | -67.3% (active) | 76.1% | -85.2% (active) | 42.8% | -47.3% (active) | 3.03% (active) | -82.6% (active) | -55.6% (active) | -69.1% (active) | -78.1% (active)
20 | CCCCCCCCCCCCCCNCc1ccccc1 | 45.6% | 26.1% | 82.7% | 85.6% | 57.6% | 81.7% | 62.4% | 99.1% | 53.3% | 82.4%
21 | O=C(CC1(O)C(=O)Nc2c(Cl)ccc(Cl)c21)c1ccc(Cl)cc1Cl (configuration not stated) | 101% | 90.3% | 70.1% | 107% | 96.4% | 81% | 100% | 97.8% | 100% | 109%
22 | CC1OC2CC(=O)OC2C2=C1C(=O)c1c(O)cccc1C2=O (configuration not stated) | -76.6% (active) | -51.8% (active) | -100% (active) | 15.9% | -44.8% (active) | -35.3% (active) | -100% (active) | -89.4% (active) | -91.6% (active) | -93.5% (active)
23 | C=C(Cl)C(=NC(C)(C)C)Nc1ccccc1C | 101% | 37.6% | 85.7% | 95.3% | 83.9% | 77.3% | 95.4% | 59.7% | 81.1% | 98.4%
24 | CC(C)(C)c1ccc(O)c(C2CCCCC2)c1 | 102% | 87% | 100% | 122% | 101% | 95% | 96.3% | 96.7% | 104% | 110%
25 | Cn1c2c(c3ccccc31)CCN1C[C@@H]3CCCC[C@H]3C[C@@H]21 | 9.14% (active) | 1.8% (active) | -21.7% (active) | 18.3% | 19.8% | 23% | -16.1% (active) | 18.4% | – | 31.1%
26 | COc1ccccc1/C=C\C(=O)c1ccccc1 | 70.2% | 41.9% | 77.8% | 79.4% | 45.6% | 61.8% | 72.3% | 77.2% | 28.6% | 94.9%
